# Among all 310,000 compounds or so, about 14,000 (4.5%) showed an effect of 50% or more. Effects have a minus sign here. This excerpt belongs to a sample that is enriched for strong results.
# Target: human ether-à-go-go-related gene (hERG) potassium channel (human, UniProt Q12809)
# Experiment: primary screen, population patch clamp on CHO cells stably expressing hERG; higher = less effect of the substance
# 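Further: peak tail current of the secondary pulse compared with the same well before compound.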
# human ether-à-go-go-related gene (hERG) potassium channel, sequence (Q12809 whole entry, looked up): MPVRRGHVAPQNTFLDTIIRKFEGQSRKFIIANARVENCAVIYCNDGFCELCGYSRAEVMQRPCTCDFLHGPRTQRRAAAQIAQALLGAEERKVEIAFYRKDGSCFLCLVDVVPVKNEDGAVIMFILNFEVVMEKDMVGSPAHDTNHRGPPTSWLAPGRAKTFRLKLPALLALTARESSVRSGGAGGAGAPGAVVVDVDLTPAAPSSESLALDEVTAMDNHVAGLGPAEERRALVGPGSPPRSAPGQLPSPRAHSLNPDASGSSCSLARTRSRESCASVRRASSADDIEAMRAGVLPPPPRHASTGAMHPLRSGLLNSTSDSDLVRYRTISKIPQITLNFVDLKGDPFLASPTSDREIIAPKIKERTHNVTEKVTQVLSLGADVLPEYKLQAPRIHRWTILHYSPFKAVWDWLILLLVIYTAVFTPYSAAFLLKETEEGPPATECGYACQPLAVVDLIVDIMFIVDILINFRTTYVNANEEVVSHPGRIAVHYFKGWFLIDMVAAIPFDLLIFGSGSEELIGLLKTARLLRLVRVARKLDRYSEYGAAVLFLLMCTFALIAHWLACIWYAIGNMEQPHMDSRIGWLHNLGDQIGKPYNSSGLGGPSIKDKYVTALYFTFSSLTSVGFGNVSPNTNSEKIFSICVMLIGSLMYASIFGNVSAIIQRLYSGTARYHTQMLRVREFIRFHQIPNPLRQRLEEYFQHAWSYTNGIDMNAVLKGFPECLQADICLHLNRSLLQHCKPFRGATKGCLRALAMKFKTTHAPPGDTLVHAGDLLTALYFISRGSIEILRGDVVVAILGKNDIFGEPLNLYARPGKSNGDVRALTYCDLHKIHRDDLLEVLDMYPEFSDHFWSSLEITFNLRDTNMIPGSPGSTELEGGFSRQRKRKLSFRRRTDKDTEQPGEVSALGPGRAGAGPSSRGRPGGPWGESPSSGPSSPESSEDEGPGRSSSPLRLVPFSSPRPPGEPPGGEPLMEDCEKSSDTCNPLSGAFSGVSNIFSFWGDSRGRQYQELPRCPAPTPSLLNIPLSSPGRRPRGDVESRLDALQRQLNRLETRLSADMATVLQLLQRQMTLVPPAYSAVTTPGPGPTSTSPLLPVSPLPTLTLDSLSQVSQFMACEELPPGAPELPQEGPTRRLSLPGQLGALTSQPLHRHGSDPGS
row,SMILES,"hERG current change (%, negative = inhibition) at 10uM"
1,CC1CCCN(C(=O)NC(=O)c2ccc(Cl)cc2)C1 (stereo not shown),3.85%
2,C[n+]1ccccc1/C=C/c1cc(Br)ccc1O.[I-],14.7%
3,COc1ccc(OCC#CCN2CCC(C)CC2)cc1.O=C(O)C(=O)O,-11.4%
4,O=C(NCC1CC1)c1ccccc1Cl,11.6%
5,O=C(NCCCn1ccnc1)/C(=C\c1ccccc1Cl)NC(=O)c1ccccc1,-41.2%
6,Cc1ccc(-c2nc(CS(=O)(=O)CC(=O)NCc3cccc(F)c3)c(C)o2)cc1,9.53%
7,Cc1ncc(C[n+]2csc(CCOC(=O)CC34CC5CC(CC(C5)C3)C4)c2C)c(N)n1.Cl.[Cl-],-4.79%
8,COc1ccc(N(CC(=O)Nc2cc(Cl)ccc2OC)C2=NC3CS(=O)(=O)CC3S2)cc1 (stereo not shown),-7.35%
9,N=c1c(C(=O)NCc2ccco2)cc2c(=O)n3ccccc3nc2n1Cc1ccc(Cl)cc1,-77.1%
10,COc1ccc(-n2c3c(cc(C(=O)NCc4ccco4)c2=O)C(=O)CC(C)(C)C3)cc1,-56.6%
11,CCOc1ccc(Nc2nc3c(c(=O)[nH]2)CCCC3)cc1,-3.98%
12,CCc1cc(Cn2nc(-c3ccccc3)cc2C(=O)O)on1,-1.7%
13,Cc1cc(C)nc(N2CCCC(C(=O)Nc3ccc4nc(C)c(C)nc4c3)C2)n1 (stereo not shown),9.96%
14,Cn1c(=O)[nH]c(=O)c2c1nc(N1CCOCC1)n2CC(O)COc1ccccc1 (stereo not shown),6.81%
15,Cc1ccnc(SCCn2c(N3CCN(C)CC3)nc3c2c(=O)n(C)c(=O)n3C)n1,13.6%
16,COc1cccc(-c2cccc(NC(=O)C3CCN(C4CCOCC4)CC3)c2)c1,-42%
17,CSc1snc(SCC(N)=O)c1C#N,20.6%
18,Nc1c(N(Cc2ccco2)C(=O)COc2ccccc2F)c(=O)[nH]c(=O)n1Cc1ccccc1,0.883%
19,Cc1cc(=O)[nH]c2c(C)cc(S(=O)(=O)N3CCCCC3)cc12,4.69%
20,O=C(NCc1ccc(Cl)cc1)c1cccc2c1C(=O)N(CC1CCCO1)C2 (stereo not shown),-70.8%
21,COCCCn1c(=NC(=O)c2ccccc2)c(C#N)cc2c(=O)n3cccc(C)c3nc21,-71.5%
22,COc1ccc(-c2nnc(SCc3nnc(-c4cccs4)o3)n2CC2CCCO2)cc1 (stereo not shown),-32%

row,SMILES,"hERG current change (%, negative = inhibition) at 10uM"
1,Cc1ccc(NC(=O)COC(=O)c2ccc3c(c2)OCCO3)cc1S(=O)(=O)N1CCOCC1,6.16%
2,CCC1(C)Cc2nc3[nH]c(=S)n(-c4ccccc4C)c(=O)c3cc2CO1 (stereo not shown),4.44%
3,C=CCN(CC=C)C(=O)C(=O)c1cc(C)n(-c2ccc([N+](=O)[O-])cc2)c1C,-63.4%
4,CC(C)(CO)C(O)C(=O)NCCCO (stereo not shown),11.5%
5,CCN(CC)CC(=O)Nc1nc(-c2ccc(Cl)cc2)cs1,-35.8%
6,CC(C)c1nc(N2CCN(C(=O)c3ccco3)CC2)c(C#N)c2c1COC(C)(C)C2,-71.5%
7,Cc1cc2c(C)nc(N/N=C/c3ccc(F)cc3)nc2o1,-52.7%
8,CCCCn1c(SCc2nc3ccccc3s2)nc2ccccc2c1=O,-54.7%
9,CC(=O)c1ccc(C(=O)N2CCCC(N3CCN(c4ccc(F)cc4)CC3)C2)s1 (stereo not shown),-63.7%
10,Cc1ccc(-c2nn(C)c(=O)c3ccccc23)cc1S(=O)(=O)NCCN1CCOCC1,-2.69%
11,O=C(OCC(=O)c1ccccc1Cl)c1cnccn1,-0.611%
12,CCCn1c(=N)n(CC(O)c2ccc(C)cc2)c2ccccc21.Cl (stereo not shown),-65.6%
13,Cc1cccc(NC(=S)NC(C)C(c2cccs2)N2CCN(C)CC2)c1C (stereo not shown),-60.5%
14,CCN(CC)CCNC(=O)c1cc(Nc2ccc(OC)c(OC)c2)nc2ccccc12,-23.8%
15,CCOC(=O)N1CCN(C(=O)CN(C2CCCCC2)S(=O)(=O)c2ccc(F)cc2)CC1,-25.3%
16,COc1ccc(C(=O)NC(C)c2ccncc2)cc1S(=O)(=O)N(C)Cc1ccccc1 (stereo not shown),-61%
17,NCC(O)CN(c1ccccc1)c1ccccc1 (stereo not shown),12%
18,C/C(=N\OCc1ccc(C#N)cc1)c1ccccc1,12.1%
19,COc1ccc(F)cc1C(=O)C1CCCN(C(=O)C2=C(C)OCCO2)C1 (stereo not shown),1.15%
20,O=C(Nc1ccc(O)cc1)C1CCCN1S(=O)(=O)c1ccc(F)cc1 (stereo not shown),-1.44%
21,CCOC(=O)c1cc(-c2ccc(C)cc2)n(CCC(=O)NCCCOC)c1C,-11.5%
22,O=C(CCCc1ccccc1)NCCS(=O)(=O)N1CCN(c2ccc(F)cc2)CC1,-39.3%

row,SMILES,"hERG current change (%, negative = inhibition) at 10uM"
1,CCC1(C)Cc2ccccc2-c2nc(NCCCO)n(-c3ccccc3)c(=O)c21 (stereo not shown),-48.6%
2,Cc1ccc(C(C)C)cc1OCC(=O)NNC(=O)Nc1ccccc1,28.3%
3,CC1(C)Cc2c(cnn2-c2ccc(F)cc2)C(NC(=O)C2CCC2)C1 (stereo not shown),-79.2%
4,O=C(CN1CCC(NC(=O)c2cccc(F)c2)CC1)Nc1ccc(Br)cc1,-73%
5,COc1ccc(C(c2nnnn2C2CCCCC2)N2CCN(C)CC2)c(OC)c1 (stereo not shown),-4.87%
6,O=C(CN1CCN(CCO)CC1)Nc1ccc(Cl)cc1C(=O)c1ccccc1,-72.8%
7,CCc1ccc(OCC2NCCc3cc(OC)c(OC)cc32)cc1 (stereo not shown),-45.2%
8,COc1ccc(-c2cc(C(=O)N3CC4(C)CC3CC(C)(C)C4)no2)cc1OC (stereo not shown),-20.1%
9,N#Cc1nc(-c2ccccc2Cl)oc1N1CCOCC1,-4.51%
10,O=C(Cc1ccc([N+](=O)[O-])cc1)N/N=C/c1cccnc1,-9.63%
11,CC(=O)NCCn1c(SCC(=O)Nc2ccc(C)cc2)nc2ccccc2c1=O,5.81%
12,COc1cccc(OCCOCCNCCO)c1,-6.7%
13,Cc1sc2ncnc(N3CCOCC3)c2c1C,-13.7%
14,Cc1ccc2nc(N(CCCN(C)C)C(=O)CN3C(=O)c4ccccc4C3=O)sc2c1.Cl,-47.5%
15,O=C1N/C(=N/S(=O)(=O)c2ccccc2)S/C1=C/c1cccnc1,1.74%
16,CCn1ncc(CN2CCC(Oc3cc(C(=O)NC4CC4)ccc3OC)CC2)c1C,-21.5%
17,CC(C)CC1c2[nH]c3ccccc3c2CCN1CCCn1cccn1 (stereo not shown),-63.1%
18,Cc1ccccc1OCCC(=O)OCC(=O)NCCNC(=O)COC(=O)CCOc1ccccc1C,4.47%
19,O=C(c1cccnc1)c1ncc(C(F)(F)F)cc1Cl,-3.33%
20,C=CCNC(=O)c1ccc(OC)cc1,-12%
21,COc1ccc(CNC(=O)C(=O)NCC2OCCN2S(=O)(=O)c2cccs2)cc1 (stereo not shown),-4.34%
22,Cc1ccc(C(=O)NCC2CCCO2)o1 (stereo not shown),7.49%

row,SMILES,"hERG current change (%, negative = inhibition) at 10uM"
1,Cc1[nH]c(=O)[nH]c1C(=O)CCCCC(=O)OCC(=O)Nc1ccccn1,12.3%
2,Cc1ccc(N(C(=O)c2cc3ccccc3oc2=O)C2C=CS(=O)(=O)C2)cc1 (stereo not shown),-6.15%
3,O=C1Nc2ccc(Br)cc2C(c2ccccc2)=NC1O (stereo not shown),13.1%
4,O=C(Nc1ccccc1)N1CCCN(c2ccc(C(F)(F)F)cc2[N+](=O)[O-])CC1,-39.9%
5,C=CCN1C2CCCC1CC(NC(=O)Nc1cc(C)cc(C)c1)C2 (stereo not shown),-51.8%
6,COc1ccc(CC(=O)N2CCN(c3ccccc3)CC2)cc1OC,18.4%
7,CCN(Cc1nc2cc(Cl)ccc2c(=O)[nH]1)C(=O)c1cccc(OCc2c(C)noc2C)c1,-57.4%
8,COc1cc2nc(C3CCC3)n(NC(=O)C(OC(C)=O)c3ccccc3)c(=O)c2cc1OC (stereo not shown),9.45%
9,O=C(Nc1cccc(C(=O)O)c1)/C(=C\c1ccco1)NC(=O)c1ccccc1Cl,7.53%
10,COc1cc(CNn2c(C)n[nH]c2=S)cc(Cl)c1OCc1ccc(F)cc1,14.4%
11,Cc1cccc(-c2nc(CSCC(=O)NCCCN3CCOCC3)c(C)o2)c1,-11.3%
12,CC1CCCCN1C(=S)NC(=O)c1cc(Br)ccc1Cl (stereo not shown),4.09%
13,Cc1ccc(-c2nn(-c3ccccc3)cc2/C=C2\SC(=S)N(CCCCCC(=O)O)C2=O)o1,15.1%
14,CCOC(=O)C1CCN(C(=O)C(=O)Nc2ccc3nc4n(c(=O)c3c2)CCCCC4)CC1,1.99%
15,COC(=O)c1ccccc1NC(=O)c1ccccc1OC,-23.1%
16,Cc1ccc(C(=O)NCCc2ccc(S(N)(=O)=O)cc2)o1,16.1%
17,O=C(Nc1ccccc1)c1cc(-c2ccccc2Cl)no1,-4.91%
18,Cc1[nH]c2ccccc2c1C(=O)C(=O)N1CC=C(c2ccccc2)CC1,-11.3%
19,Cc1ccc2nccc(C(=O)N3CCCC(N4CCN(c5ccc(F)cc5)CC4)C3)c2c1 (stereo not shown),-48.5%
